We go through 35 targets from the supplement of paper PMC10849652.

About 8,800 targets were measured; listed, in parts, are those with a hit and a random draw of the rest. About 0.5% of all pairs of compound and target were hits.

Chain of UniProt Q96NW4 (Q96NW4 whole entry, looked up): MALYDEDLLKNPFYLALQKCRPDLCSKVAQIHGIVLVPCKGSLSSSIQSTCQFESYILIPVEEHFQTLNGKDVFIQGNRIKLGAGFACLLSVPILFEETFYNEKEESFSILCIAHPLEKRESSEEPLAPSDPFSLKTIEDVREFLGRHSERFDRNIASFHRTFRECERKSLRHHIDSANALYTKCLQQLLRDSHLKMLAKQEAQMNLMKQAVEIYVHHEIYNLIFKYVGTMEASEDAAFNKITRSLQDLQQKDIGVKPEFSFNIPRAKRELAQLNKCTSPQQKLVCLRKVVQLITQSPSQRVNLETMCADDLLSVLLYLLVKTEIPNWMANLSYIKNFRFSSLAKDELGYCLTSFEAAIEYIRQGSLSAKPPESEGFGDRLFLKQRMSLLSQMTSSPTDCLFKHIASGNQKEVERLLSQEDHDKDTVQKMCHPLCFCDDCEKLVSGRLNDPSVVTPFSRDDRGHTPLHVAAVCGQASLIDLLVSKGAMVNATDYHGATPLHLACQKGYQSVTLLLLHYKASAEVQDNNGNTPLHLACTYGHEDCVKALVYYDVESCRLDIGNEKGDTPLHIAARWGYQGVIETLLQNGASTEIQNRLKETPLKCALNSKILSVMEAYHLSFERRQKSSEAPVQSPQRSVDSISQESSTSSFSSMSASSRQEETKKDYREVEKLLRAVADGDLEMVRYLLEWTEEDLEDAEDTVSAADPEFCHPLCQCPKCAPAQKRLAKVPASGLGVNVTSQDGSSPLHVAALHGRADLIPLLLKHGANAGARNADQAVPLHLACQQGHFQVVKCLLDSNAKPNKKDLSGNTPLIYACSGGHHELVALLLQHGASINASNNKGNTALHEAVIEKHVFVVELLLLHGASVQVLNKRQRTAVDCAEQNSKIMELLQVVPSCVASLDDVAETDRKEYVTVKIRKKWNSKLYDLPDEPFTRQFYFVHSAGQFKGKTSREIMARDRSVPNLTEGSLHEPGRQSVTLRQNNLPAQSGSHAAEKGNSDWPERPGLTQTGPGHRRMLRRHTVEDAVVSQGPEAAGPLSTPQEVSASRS
Chain of UniProt Q9BRQ8 (Q9BRQ8 whole entry, looked up): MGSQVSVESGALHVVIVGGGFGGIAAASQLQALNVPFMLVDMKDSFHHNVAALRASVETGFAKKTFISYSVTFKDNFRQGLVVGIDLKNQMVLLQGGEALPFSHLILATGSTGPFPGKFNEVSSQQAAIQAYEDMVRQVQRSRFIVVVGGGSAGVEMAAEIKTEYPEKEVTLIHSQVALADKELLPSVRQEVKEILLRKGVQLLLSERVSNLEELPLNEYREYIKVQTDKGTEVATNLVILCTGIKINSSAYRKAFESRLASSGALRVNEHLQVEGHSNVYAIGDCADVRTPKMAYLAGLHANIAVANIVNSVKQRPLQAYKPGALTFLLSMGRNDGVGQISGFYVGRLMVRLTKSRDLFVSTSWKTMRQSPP
Chain of UniProt Q16186 (Q16186 whole entry, looked up): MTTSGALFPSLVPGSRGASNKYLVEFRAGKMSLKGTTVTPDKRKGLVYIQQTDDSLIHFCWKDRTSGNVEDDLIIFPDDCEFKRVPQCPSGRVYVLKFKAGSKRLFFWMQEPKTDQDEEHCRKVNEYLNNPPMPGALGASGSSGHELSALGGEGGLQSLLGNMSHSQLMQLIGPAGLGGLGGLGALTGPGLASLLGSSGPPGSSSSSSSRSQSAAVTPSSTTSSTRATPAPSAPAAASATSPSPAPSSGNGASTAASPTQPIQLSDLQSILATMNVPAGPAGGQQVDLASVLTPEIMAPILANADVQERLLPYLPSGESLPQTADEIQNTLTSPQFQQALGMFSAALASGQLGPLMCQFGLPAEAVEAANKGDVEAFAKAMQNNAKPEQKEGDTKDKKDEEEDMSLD
Chain of UniProt P04083 (P04083 whole entry, looked up): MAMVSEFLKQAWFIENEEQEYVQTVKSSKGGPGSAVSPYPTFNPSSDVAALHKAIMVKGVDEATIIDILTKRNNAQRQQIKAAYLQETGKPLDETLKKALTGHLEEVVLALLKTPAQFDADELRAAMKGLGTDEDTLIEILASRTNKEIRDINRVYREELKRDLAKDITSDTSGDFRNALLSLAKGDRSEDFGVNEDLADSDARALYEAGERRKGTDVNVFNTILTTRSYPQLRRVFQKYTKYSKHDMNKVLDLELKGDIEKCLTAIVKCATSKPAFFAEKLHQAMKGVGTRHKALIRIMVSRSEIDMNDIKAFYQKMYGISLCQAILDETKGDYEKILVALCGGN
Chain of UniProt O43865 (O43865 whole entry, looked up): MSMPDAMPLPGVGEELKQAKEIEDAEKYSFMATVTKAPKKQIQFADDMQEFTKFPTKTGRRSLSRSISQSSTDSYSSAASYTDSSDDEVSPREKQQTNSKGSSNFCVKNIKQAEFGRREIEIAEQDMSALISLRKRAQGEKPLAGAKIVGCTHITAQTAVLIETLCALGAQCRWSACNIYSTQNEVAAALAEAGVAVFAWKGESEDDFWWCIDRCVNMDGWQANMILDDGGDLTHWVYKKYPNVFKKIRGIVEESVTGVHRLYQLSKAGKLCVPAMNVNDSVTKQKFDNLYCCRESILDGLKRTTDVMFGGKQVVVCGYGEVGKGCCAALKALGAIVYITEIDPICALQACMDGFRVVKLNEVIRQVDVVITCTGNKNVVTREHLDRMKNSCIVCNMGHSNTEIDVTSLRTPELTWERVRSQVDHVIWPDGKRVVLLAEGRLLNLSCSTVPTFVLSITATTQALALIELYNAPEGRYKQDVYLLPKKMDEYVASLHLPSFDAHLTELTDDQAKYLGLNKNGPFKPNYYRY
Chain of UniProt P31749 (P31749 whole entry, looked up): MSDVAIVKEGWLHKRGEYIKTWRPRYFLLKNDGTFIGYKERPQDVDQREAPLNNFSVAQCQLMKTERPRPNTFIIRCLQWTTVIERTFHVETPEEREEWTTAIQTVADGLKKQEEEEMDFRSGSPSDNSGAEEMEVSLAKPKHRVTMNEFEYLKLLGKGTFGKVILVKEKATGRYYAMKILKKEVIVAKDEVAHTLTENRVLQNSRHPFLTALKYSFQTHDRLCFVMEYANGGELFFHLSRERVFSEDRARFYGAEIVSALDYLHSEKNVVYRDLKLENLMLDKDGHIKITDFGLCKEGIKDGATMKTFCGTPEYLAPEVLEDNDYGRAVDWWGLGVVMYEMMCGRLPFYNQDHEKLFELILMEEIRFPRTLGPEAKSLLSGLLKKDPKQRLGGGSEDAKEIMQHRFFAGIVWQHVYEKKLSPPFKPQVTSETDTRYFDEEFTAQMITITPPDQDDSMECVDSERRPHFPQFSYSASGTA
Chain of UniProt P54886 (P54886 whole entry, looked up): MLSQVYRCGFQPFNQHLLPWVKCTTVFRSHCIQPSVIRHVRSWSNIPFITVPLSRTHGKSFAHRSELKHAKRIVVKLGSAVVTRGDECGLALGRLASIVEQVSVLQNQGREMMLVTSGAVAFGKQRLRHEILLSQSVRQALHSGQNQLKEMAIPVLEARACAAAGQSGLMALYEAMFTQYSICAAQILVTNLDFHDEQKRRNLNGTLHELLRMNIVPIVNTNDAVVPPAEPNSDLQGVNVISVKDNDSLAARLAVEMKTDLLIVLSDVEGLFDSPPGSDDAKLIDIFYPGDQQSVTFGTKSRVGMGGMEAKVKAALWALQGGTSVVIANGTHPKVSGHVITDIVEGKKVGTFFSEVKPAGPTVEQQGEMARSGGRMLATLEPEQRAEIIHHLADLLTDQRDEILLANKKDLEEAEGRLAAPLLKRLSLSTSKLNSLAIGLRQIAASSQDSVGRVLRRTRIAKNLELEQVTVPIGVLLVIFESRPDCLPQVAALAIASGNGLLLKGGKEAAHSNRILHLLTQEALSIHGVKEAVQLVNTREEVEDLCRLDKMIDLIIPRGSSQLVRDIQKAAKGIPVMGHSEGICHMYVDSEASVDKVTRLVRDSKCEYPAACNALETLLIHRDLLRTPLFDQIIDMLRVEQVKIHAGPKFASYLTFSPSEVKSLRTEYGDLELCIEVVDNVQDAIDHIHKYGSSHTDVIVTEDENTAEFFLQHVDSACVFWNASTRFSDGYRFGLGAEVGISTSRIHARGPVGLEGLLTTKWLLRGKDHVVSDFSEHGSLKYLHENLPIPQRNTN
Chain of UniProt P17707 (P17707 whole entry, looked up): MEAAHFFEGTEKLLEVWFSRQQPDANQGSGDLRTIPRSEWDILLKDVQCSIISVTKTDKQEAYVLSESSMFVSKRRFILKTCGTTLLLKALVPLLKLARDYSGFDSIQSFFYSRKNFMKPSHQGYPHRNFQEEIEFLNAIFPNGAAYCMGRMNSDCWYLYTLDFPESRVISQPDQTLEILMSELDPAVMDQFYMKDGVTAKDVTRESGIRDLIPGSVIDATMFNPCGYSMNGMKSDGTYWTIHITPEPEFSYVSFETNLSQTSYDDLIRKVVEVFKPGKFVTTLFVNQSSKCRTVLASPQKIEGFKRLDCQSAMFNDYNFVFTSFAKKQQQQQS
Chain of UniProt O43823 (O43823 whole entry, looked up): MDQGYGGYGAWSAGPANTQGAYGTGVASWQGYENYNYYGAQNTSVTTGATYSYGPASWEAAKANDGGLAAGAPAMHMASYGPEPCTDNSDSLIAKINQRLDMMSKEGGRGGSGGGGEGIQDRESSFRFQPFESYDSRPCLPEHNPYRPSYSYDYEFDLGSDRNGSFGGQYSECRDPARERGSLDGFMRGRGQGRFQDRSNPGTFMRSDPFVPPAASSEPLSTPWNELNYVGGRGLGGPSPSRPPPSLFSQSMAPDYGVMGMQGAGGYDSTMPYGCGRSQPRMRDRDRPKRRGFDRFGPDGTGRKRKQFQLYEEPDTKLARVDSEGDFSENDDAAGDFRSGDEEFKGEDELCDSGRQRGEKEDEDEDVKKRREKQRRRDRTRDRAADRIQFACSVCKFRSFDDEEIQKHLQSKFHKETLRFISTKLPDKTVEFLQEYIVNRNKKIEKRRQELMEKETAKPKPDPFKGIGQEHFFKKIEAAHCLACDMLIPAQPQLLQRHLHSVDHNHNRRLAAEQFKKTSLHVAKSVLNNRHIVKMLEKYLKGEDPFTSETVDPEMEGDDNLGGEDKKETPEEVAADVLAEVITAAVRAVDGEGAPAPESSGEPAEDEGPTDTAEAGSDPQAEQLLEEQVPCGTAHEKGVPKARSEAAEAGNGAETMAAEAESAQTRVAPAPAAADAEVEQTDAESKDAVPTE

Compound in the experiment: COc1cc(Nc2ncc3c(n2)-c2ccc(Cl)cc2C(c2c(F)cccc2OC)=NC3)ccc1C(=O)O [alisertib]
The experiment is described as follows: log2 fold change, soluble protein after heating vs DMSO (PISA); higher = thermal stabilisation; K562 lysate, 10 uM; active = over 0.2 and 3.5 SD of the protein, either way, in both replicates (recomputed). A digest of the protocol:
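A 30 min treatment with 10 μM compound was applied to crude K562 extract at 1 mg/mL protein in PBS pH 7.4 with 1 mM MgCl2. Heating for 3 min spanned 48°C-58°C, after which aliquots were pooled, adjusted to 0.5% NP-40 at 4°C and spun at 21,000xg for 90 min. TMTpro 16plex LC-MS/MS of the supernatant, with channel sums equalised, gave values recorded as log-two fold change in thermal stability against solvent controls, from duplicates.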
As to ABCF3 (UniProt Q9NUQ8), the log2 fold change was 0.004 (inactive).

On to AP3D1 isoform 5 (UniProt O14617), for which the log2 fold change was -0.009 (inactive).

Consider APAF1 (UniProt O14727), for which the log2 fold change is -0.027 (inactive).

With AGL (UniProt P35573), the log2 fold change was -0.004 (inactive).

On to ANKRD27 (UniProt Q96NW4), for which the log2 fold change was -0.053 (inactive).

AKR1B1 (UniProt P15121): the log2 fold change was 0.015 (inactive).

AFF1 isoform 2 (UniProt P51825): the log2 fold change is -0.043 (inactive).

In the case of ANXA1 (UniProt P04083), the log2 fold change was 0.001 (inactive).

With AARS2 (UniProt Q5JTZ9), the log2 fold change is 0.02 (inactive).

Consider AKAP8L (UniProt Q9ULX6), for which the log2 fold change was 0.043 (inactive).

Regarding AHCYL1 (UniProt O43865), the log2 fold change was -0.041 (inactive).

Turning to ADRM1 (UniProt Q16186), the log2 fold change was 0.032 (inactive).

Regarding ALDH6A1 (UniProt Q02252), the log2 fold change is 0.086 (inactive).

Regarding ACACA isoform 4 (UniProt Q13085), the log2 fold change is 0.014 (inactive).

For ASCC2 (UniProt Q9H1I8), the log2 fold change is -0.014 (inactive).

Take ACBD6 (UniProt Q9BR61): the log2 fold change is -0.006 (inactive).

Regarding ALG13 (UniProt Q9NP73), the log2 fold change is -0.059 (inactive).

With AMD1 (UniProt P17707), the log2 fold change was 0.027 (inactive).

For the target AK4 (UniProt P27144), the log2 fold change was 0.026 (inactive).

For AIFM2 (UniProt Q9BRQ8), the log2 fold change was -0.032 (inactive).

On to ASB6 (UniProt Q9NWX5), for which the log2 fold change is -0.001 (inactive).

Regarding ABCF2 isoform 2 (UniProt Q9UG63), the log2 fold change is 0.014 (inactive).

With ARGLU1 (UniProt Q9NWB6), the log2 fold change was -0.006 (inactive).

Consider ABL2 (UniProt P42684), for which the log2 fold change is -0.123 (inactive).

With AKT1 (UniProt P31749), the log2 fold change was 0.019 (inactive).

For AFF4 (UniProt Q9UHB7), the log2 fold change was -0.022 (inactive).

Consider ARL1 (UniProt P40616), for which the log2 fold change is 0.081 (inactive).

Turning to AKAP8 (UniProt O43823), the log2 fold change was 0.02 (inactive).

Regarding ACLY (UniProt P53396), the log2 fold change is 0.016 (inactive).

Take ACACB (UniProt O00763): the log2 fold change was 0.016 (inactive).

Turning to ARL15 (UniProt Q9NXU5), the log2 fold change was 0.005 (inactive).

On to ACAA1 (UniProt P09110), for which the log2 fold change is -0.035 (inactive).

Consider ACADM isoform 2 (UniProt P11310), for which the log2 fold change is 0.062 (inactive).

On to ALDH18A1 (UniProt P54886), for which the log2 fold change was 0.01 (inactive).

As to AGPS (UniProt O00116), the log2 fold change was 0.035 (inactive).
